Source: PMC5540273 (PLoS ONE, 2017)

Tests used:
Details in all cases: concentration: 1 μM, replicates: in singlicate; n = 1
[1] = tested on: PDGFRB
[2] = tested on: PDPK1
[3] = tested on: PFTAIRE2
[4] = tested on: T1, PFTK1
T1 construct: gene CDK14

[5] = tested on: PHKG1
[6] = tested on: PHKG2
[7] = tested on: PIK3C2B
[8] = tested on: PIK3C2G
[9] = tested on: PIK3CA
[10] = tested on: PIK3CB
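Also: KINOMEscan kinase panel screen.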

Cl.Cl.c1ccc(-c2cc3ccncc3cc2OC2CCNCC2)cc1 [GSK1122999]
%Inh [1]: 42% | %Inh [2]: 0% | %Inh [3]: 34% | %Inh [4]: 12% | %Inh [5]: 2% | %Inh [6]: 0% | %Inh [7]: 7% | %Inh [8]: 0% | %Inh [9]: 4% | %Inh [10]: 26%

O=C(Nc1ccccc1F)NC1CCN(c2ccnc(Nc3ccc(F)cc3)n2)C1 (centres unmarked) [GSK1379722]
%Inh [1]: 8% | %Inh [2]: 14% | %Inh [3]: 7% | %Inh [4]: 14% | %Inh [5]: 13% | %Inh [6]: 0% | %Inh [7]: 0% | %Inh [8]: 0% | %Inh [9]: 0% | %Inh [10]: 0%

Cc1cccc(-c2nc(Nc3ccc4[nH]nnc4c3)c3ccccc3n2)n1 [GW867587]
%Inh [1]: 0% | %Inh [2]: 0% | %Inh [3]: 0% | %Inh [4]: 0% | %Inh [5]: 0% | %Inh [6]: 0% | %Inh [7]: 0% | %Inh [8]: 0% | %Inh [9]: 0% | %Inh [10]: 0%

Cn1ccc2ncnc(Nc3ccc(Oc4cccc(Cl)c4)c(Cl)c3)c21
%Inh [1]: 4% | %Inh [2]: 22% | %Inh [3]: 24% | %Inh [4]: 0% | %Inh [5]: 0% | %Inh [6]: 10% | %Inh [7]: 0% | %Inh [8]: 28% | %Inh [9]: 10% | %Inh [10]: 60%

Nc1nc(-c2ccc3c(N)n[nH]c3c2)cc(N2CCCCC2)n1 [GSK2228768]
%Inh [1]: 8% | %Inh [2]: 94.6% | %Inh [3]: 1% | %Inh [4]: 9% | %Inh [5]: 0% | %Inh [6]: 0% | %Inh [7]: 0% | %Inh [8]: 0% | %Inh [9]: 0% | %Inh [10]: 0%
